The sample as a whole holds a higher share of hits than the screen did.
TDP1 cell noCPT: qHTS for Inhibitors of human tyrosyl-DNA phosphodiesterase 1 (TDP1): qHTS in cells in absence of CPT. Potency, µM (doses to about 46.2 µM), most hits filed as inhibitors. actives 15% (n = 420,000). DT40 Tdp1-/- hTDP1 cells, no CPT, ATP luminescence, 48 h; note: nearly all actives have a fitted effect of over 55% in size
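Camptothecin absent (DMSO only). Human TDP1-complemented DT40 knockout cells, 400 cells/well, 37 °C for minimum 48 hr; ATP measured via CellTiter-Glo, 30 min dark incubation, luminescence.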
HT1080-NT tox: kills 2HG-producing HT-1080-NT fibrosarcoma cells | HT-1080-NT fibrosarcoma viability, CellTiter-Glo ATP luminescence, 48 h | Potency, µM (highest dose often 46.1 µM), most hits filed as cytotoxic | actives 1.6% (n = 360,000);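 note: NT is the 2HG producing partner of a matched IDH1 knockdown line; nearly all actives have a fitted effect of over 55% in size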
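750 cells/well, RPMI + 5% FBS; 2 h settle, compound pin-transfer, 48 h at 37 degrees C. CellTiter-Glo 10 min RT, luminescence. Normalized to DMSO and media-only wells.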
TDP1 cell CPT: DT40-hTDP1 cell growth loss with CPT | chicken DT40 Tdp1-/-;hTDP1 cells + 20 nM CPT, ATP luminescence, 48 h | Potency, µM (highest dose often 46.2 µM), most hits filed as inhibitors | actives 12% (n = 420,000) | AID 686979; note: nearly all actives have a fitted effect of over 55% in size
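Chicken DT40 Tdp1-/- cells complemented with human TDP1, 400 cells/well, exposed to compounds plus 20 nM camptothecin for at least 48 h at 37 C; viability read as ATP content by CellTiter-Glo luminescence.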
IL1B secr inh: inflammasome signaling inhibition, IL-1 beta readout | AID 743279 | activity change, % at 57.5 µM | actives 4.7% (n = 360,000) | THP-1 LPS/ATP IL-1B secretion, AlphaLISA, 16 h; hits give low values; in the data active = activity change below about -50%; inconclusive = mostly about -30% to -49%
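THP-1 cells pretreated 1 hr with compounds (up to 57.5 uM final), then stimulated with LPS (250 ng/mL final) plus ATP (1.25 mM final); secreted IL-1B measured by AlphaLISA after 16 hr, decreased signal indicating inhibition.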
HT1080 IDH1KD tx: HT-1080 IDH1 knockdown cell toxicity (counter line); actives 2% (n = 360,000); Potency, µM (highest dose often 46.1 µM), actives largely listed as cytotoxic; HT-1080 IDH1 knockdown viability, ATP luminescence, 48 h
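Luminescent ATP read-out (CellTiter-Glo, 10 min at room temperature) after 48 h compound exposure at 37 °C gave viability of IDH1-knockdown HT-1080 cells. Activity was normalised to DMSO and cell-free wells, then fitted as concentration-response curves.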
ALOX12 inh: ALOX12 (human) lipoxygenase inhibition; P18054; purified 12hLO, xylenol orange hydroperoxide absorbance; Potency, µM (doses to about 108 µM), hits mostly inhibitors; actives 1.1% (n = 580,000)
Target sequence (P18054 whole entry, looked up): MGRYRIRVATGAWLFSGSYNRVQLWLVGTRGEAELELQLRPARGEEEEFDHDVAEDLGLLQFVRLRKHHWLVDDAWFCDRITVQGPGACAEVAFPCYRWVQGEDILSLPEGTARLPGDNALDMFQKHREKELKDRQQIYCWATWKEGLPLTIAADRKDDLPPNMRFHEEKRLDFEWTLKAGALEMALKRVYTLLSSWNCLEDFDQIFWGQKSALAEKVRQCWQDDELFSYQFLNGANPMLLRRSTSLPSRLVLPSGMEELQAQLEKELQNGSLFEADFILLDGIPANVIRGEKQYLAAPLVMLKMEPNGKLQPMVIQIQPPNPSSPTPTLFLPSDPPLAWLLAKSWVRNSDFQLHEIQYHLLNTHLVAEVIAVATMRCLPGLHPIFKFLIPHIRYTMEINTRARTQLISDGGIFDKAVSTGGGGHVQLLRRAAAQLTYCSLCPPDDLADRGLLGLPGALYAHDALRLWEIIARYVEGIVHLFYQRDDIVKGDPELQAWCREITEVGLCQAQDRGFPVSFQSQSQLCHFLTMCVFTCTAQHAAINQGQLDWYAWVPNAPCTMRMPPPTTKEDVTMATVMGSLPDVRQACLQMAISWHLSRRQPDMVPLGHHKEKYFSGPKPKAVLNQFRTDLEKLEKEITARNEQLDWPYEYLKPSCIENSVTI
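Purified human 12hLO (150 nM final) in 25 mM Hepes, 0.01% Triton X-100, pH 7.0 was preincubated 15 min at room temperature with compound. Then 40 uM arachidonic acid was added, 30 min. Hydroperoxide was read by Fe-XO absorbance ratio 573/405 nm.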
A number is an active result; . = inactive; ? = inconclusive; / = no result given; [ ] = another dose, or the depositor's remark. Unless noted, calls come from the whole dose curve; as a rule, active = well fitted curve in the direction sought with a large enough effect; inconclusive = small, poorly fitted or top-dose-only effect, or another doubt; inactive = no such curve, though single readings can be large; an effect the other way counts as inactive or inconclusive.

SMILES | TDP1 cell noCPT | HT1080-NT tox | TDP1 cell CPT | IL1B secr inh | HT1080 IDH1KD tx | ALOX12 inh
CCN(CC)S(=O)(=O)c1cccc(NCc2ccccc2C#N)c1 | / | / | / | / | / | .
O=C(Nc1ccc(F)cc1F)c1ccc2c(Cl)c3c(nc2c1)CCCC3 | / | / | / | / | / | .
O=C1OC2(CN1CC1CCOCC1)CN(c1ccccc1-c1ccccc1)C2 | / | / | / | / | / | .
CCN(CC)CCCn1c(-c2ccc(COc3cc(C)ccc3Cl)cc2)n[nH]c1=S | / | / | / | / | / | 35µM
N#CCc1ccc(NC(=O)CCSc2ccc(Cl)cc2)cc1 | / | / | / | / | / | .
Cc1ccc2nc(N(CCCN(C)C)C(=O)COc3ccc(Cl)cc3)sc2c1 | 21µM | . | ? | . | . | ?
Cc1ccc(S(=O)(=O)N2CCOCC2)cc1C(=O)OCc1nnc(-c2ccccc2)o1 | ? | . | ? | . | . | .
COc1ccc2cc(C(C)C(=O)Nc3cccc(S(=O)(=O)N(C)C)c3)ccc2c1 (stereo not drawn) | 23µM | ? | ? | . | . | ?
O=C(Nc1cccc2c1CCCC2)c1ccc2ccccc2c1 | / | / | / | / | / | .
COc1ccc(C(=O)N2CC3CC(C2)[C@H]2CCCC(=O)N2C3)c(C)c1 (stereo partly drawn) | / | / | / | / | / | .
Cc1ccc(N2CC(c3noc(C4CCN(C(=O)c5ccccc5)CC4)n3)CC2=O)cc1 (stereo not drawn) | / | / | / | / | / | .
CCC1(N2CCN(S(=O)(=O)c3ccc4c(c3)CCCC4)CC2)CCN(C(=O)NC)C1 (stereo not drawn) | / | / | / | / | / | 31.6µM
CC(CN(C)Cc1nc(Cc2cccc(C(F)(F)F)c2)no1)CN1CCCC1 (stereo not drawn) | 23.1µM | . | 20.6µM | . | . | .
O=C(c1cccs1)N(C1CCCCC1)C1CCCCC1 | / | / | / | / | / | .
COc1ccc(CN(Cc2cccn2C)S(=O)(=O)c2cccc(C(F)(F)F)c2)cc1 | ? | . | 18µM | . | . | .
Cc1ccc2nc3c(c(Nc4ccc5c(c4)OCCO5)c2c1)CCC3 | 18µM | ? | 16µM | -92 | ? | .
CC(C)C(NC(=O)c1ccc(I)cc1)C(C)C | / | / | / | / | / | .
CC(=O)N1CC2(Cc3ccccc31)CN(C(=O)Cc1ccc(F)cc1)C2 | / | / | / | / | / | .
COc1cc(/C=N/NC(=S)Nc2cccc(S(=O)(=O)N(C)C)c2)cc(OC)c1O | ? | . | . | . | . | .
CC(=O)n1cc(C(C[N+](=O)[O-])SCCN)c2ccccc21 (stereo not drawn) | 5.2µM | ? | 5.2µM | -97 | ? | /
CC(=O)Nc1ccc(S(=O)(=O)Oc2ccc(/C=N/NC(=O)c3ccc(Cl)cc3)cc2)cc1 | 16.4µM | ? | 20.6µM | . | . | .
COc1cccc(CNc2nn[nH]n2)c1OC | . | . | . | . | . | .
COc1ccc(/C=C/C(=O)c2c(OC)cc(O)cc2OC)cc1 | / | / | / | / | / | .
O=C(NCCc1ccc(Cl)cc1)C1CCCN(c2ncnc3c2nc2n3CCCCC2)C1 (stereo not drawn) | ? | . | ? | . | . | .
COc1ccc(-c2csc(N(CCCN3CCOCC3)C(=O)c3ccco3)n2)cc1 | 16µM | . | 18µM | ? | . | ?
SMILES | TDP1 cell noCPT | HT1080-NT tox | TDP1 cell CPT | IL1B secr inh | HT1080 IDH1KD tx | ALOX12 inh
O=C(NCCc1ccccc1)c1ccc2nc(-c3ccco3)c(-c3ccco3)nc2c1 | 18.4µM | . | 20.6µM | ? | . | /
CCCC[N+](CC#CCO)(CC#Cc1ccccc1)CCCC | 9.2µM | . | ? | . | . | .
O=C(NCCc1ccccc1)Nc1cccc(CN2CCOC2=O)c1 | / | / | / | / | / | .
O=C(Nc1nc(-c2ccncc2)cs1)C1c2ccccc2Oc2ccccc21 | 13µM | . | 21µM | . | . | .
COc1cc(Cl)c(C)cc1NC(=O)CSc1cc(Cl)ccc1Cl | 23µM | . | ? | . | . | ?
CCOc1cc(C2NC(=O)NC2=O)ccc1O (stereo not drawn) | . | . | . | . | . | .
COC(=O)CCC(=O)NC1CC(C)(C)Cc2c1cnn2-c1ccc(F)cc1 (stereo not drawn) | ? | . | 0.581µM | . | . | .
O=C(CC1CCN(C(=O)c2ccc(F)c(F)c2)C1)NCc1ccccc1 (stereo not drawn) | / | / | / | / | / | .
COc1ccc(CCCNC(=O)C2Cc3c(-c4ccccc4)ccnc3O2)cc1 (stereo not drawn) | 5.8µM | 8.2µM | 6.5µM | . | ? | .
COC(=O)C(C)N1C(=O)S/C(=C\c2cc(C)n(-c3ccccn3)c2C)C1=O (stereo not drawn) | ? | . | 13µM | . | . | ?
CC(=O)OCC1=C(C(=O)O)N2C(=O)C(NC(=O)c3ccc(COc4c(C)cccc4Cl)o3)C2SC1 (stereo not drawn) | . | . | . | . | . | ?
CCOC(=O)C(Cc1ccc(NC(=O)/C(=C\c2ccccc2)NC(=O)c2ccccc2)cc1)N1C(=O)c2ccccc2C1=O (stereo not drawn) | 8.2µM | . | 10µM | . | . | .
C[C@H]1[C@@H]2[C@@H](O)C([C@H](C)C(=O)NC(C)(C)C)CC[C@@]2(C)CC[C@@H]1NC(=O)c1cccc(F)c1 (stereo partly drawn) | / | / | / | / | / | .
CC1CCN(S(=O)(=O)c2ccc(NC(=O)Cc3ccc(S(=O)(=O)N4CCOCC4)s3)cc2)CC1 | 23.1µM | . | 18.4µM | . | . | .
COc1ccc(C)cc1NC(=O)Cn1c(N(C)Cc2ccccc2)nc(C)cc1=O | / | / | / | / | / | .
Cc1ccccc1C(=O)NNC(=S)Nc1cccc(C(F)(F)F)c1 | 23.1µM | ? | ? | . | ? | ?
CCNC(=O)[C@@H]1C[C@H](NC(=O)CCOC)CN1Cc1ccc(F)cc1C | / | / | / | / | / | .
COc1ccc(-c2nc(Cn3c(SCc4ccccc4F)nc4ccncc43)c(C)o2)cc1 | 14.6µM | . | ? | . | ? | .
COC(=O)c1cc(C(=O)OCCCC(=O)c2ccc(F)cc2)cc([N+](=O)[O-])c1 | / | / | / | / | / | .
Cc1nc2ccc(C(=O)N3CCN(c4ccccc4)CC3)cn2c1N(C)C(=O)CCc1ccccc1 | ? | . | ? | . | . | .
CCOC(=O)[C@@H]1CSCCS(=O)(=O)N1 | 18.4µM | . | 11.6µM | . | . | .
CN(Cc1ccc(F)cc1)C(=O)c1cc(COc2ccc(-n3cncn3)cc2)on1 | 16µM | . | 23µM | . | . | .
CCCNC(=O)CN(C)C(=O)CCCc1c[nH]c2ccccc12 | / | / | / | / | / | .
CCOC(=O)N1CCC(n2c(SCC(=O)NCc3ccccc3)nc3ccccc3c2=O)CC1 | 21µM | . | 23µM | . | . | .
CC(=O)c1ccc(NC(=O)CCc2c(C)nc3cc(-c4ccc(Cl)cc4)nn3c2C)cc1 | 6.5µM | / | ? | / | / | .
CCN1C=C(Cc2ccccc2C)C2=C(C1)C(c1ccccc1C)C(C#N)=C(N)O2 (stereo not drawn) | 21µM | ? | 16µM | ? | ? | ?
CCCCNC(=O)c1ccc(NC(=O)c2ccccc2C)cc1 | / | / | / | / | / | .
O=C(Nc1nc(-c2cccs2)cs1)c1ccc(Cl)cc1 | 14.6µM | ? | 25.9µM | . | ? | ?
CCCOc1ccc(/C(O)=C2\C(=O)C(=O)NC2c2ccc(Cl)cc2)cc1 (stereo not drawn) | / | / | / | / | / | .
NS(=O)(=O)c1ccc(-c2ccc(/C=N/NC(=O)c3ccc([N+](=O)[O-])cc3)o2)cc1 | . | . | . | . | . | .
